Assay outcomes: PubChem BioAssay, Bradner/Qi Labs at DFCI
CBX7 inh: CBX7 chromodomain binding inhibitors, primary screen, biochemical, AlphaScreen. Chromobox protein homolog 7 (Homo sapiens), O95931. AlphaScreen His6-CBX7 / biotin-H3K27me3 peptide binding; active compounds read low. normalised signal (fraction of DMSO) (no concentration beside the values). 66,000 tested, 1.1% active. AID 1224903, 2016; in the data active = normalised signal below about 0.5
Target sequence (O95931 whole entry, looked up): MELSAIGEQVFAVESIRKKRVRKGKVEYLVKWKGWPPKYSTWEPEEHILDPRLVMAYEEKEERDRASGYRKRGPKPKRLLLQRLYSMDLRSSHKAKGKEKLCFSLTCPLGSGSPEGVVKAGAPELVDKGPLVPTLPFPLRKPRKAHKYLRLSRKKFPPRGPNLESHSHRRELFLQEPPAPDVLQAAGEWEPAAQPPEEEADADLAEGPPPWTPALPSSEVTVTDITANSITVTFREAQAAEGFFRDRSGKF
Starred values were filed as active, the others as inactive; ! = a repeat was not active. The sample as a whole holds a higher share of hits than the screen did.

SMILES	CBX7 inh
CCCCSCCCNC(=O)c1cc(Nc2ccccc2)nc2ccccc12	1.1
Cc1cccc(N2C(=O)CC(N3CCN(c4ccccc4Cl)CC3)C2=O)c1 (stereo not given)	1
CC(C(=O)NC1CCCCC1)C1Sc2ccccc2NC1=O (stereo not given)	1
CCOc1ccc(-n2ccnc2SCC(=O)Nc2ccc(Cl)c(Cl)c2)cc1	0.97
CC(C)c1ccc2oc(-c3ccc(NC(=O)c4ccccc4F)cc3)nc2c1	1
Clc1ccc(-c2csc(Nc3ccc4c(c3)OCO4)n2)cc1	0.64
COc1ccc(N2CCN(C(c3cccs3)C(C)NS(=O)(=O)c3ccc(C)cc3)CC2)cc1 (stereo not given)	0.52
C=CCc1ccccc1OCC(O)CN1CCN(c2ccccc2)CC1 (stereo not given)	0.76
O=S(=O)(c1ccc(-c2csc(Nc3ccc4c(c3)OCO4)n2)cc1)N1CCCCC1	0.84
COc1ccc(-c2nnc(NC(=O)c3ccc(OC)c(OC)c3)o2)cc1	0.086*
COc1ccc(CN(C)CCc2ccccn2)cc1OC	0.47*
CC(C)(C)OC(=O)N1CCC(c2c(C(=O)Nc3ccc(F)cc3)cnn2-c2ccc(F)cc2)CC1	0.97
CCOc1ccc2nc(N3CCCC(C(=O)N4CCN(CC)CC4)C3)sc2c1 (stereo not given)	0.43*
CCCCN(CCCC)S(=O)(=O)c1ccc(C(=O)Nc2nnc(C3CC3)o2)cc1	0.045*
Cc1ccc(C2(c3ccc(C)cc3)CC2C(=O)Nc2cccc(Cl)c2)cc1 (stereo not given)	1.2
N#Cc1nc(COc2ccccc2F)oc1N1CCN(Cc2ccccc2)CC1	0.46*
Cn1nc(-c2ccccc2F)c2cc(C(=O)Nc3cccnc3)sc21	1
O=C(COc1ccc(Cl)cc1)NCc1nnc(SCC(=O)Nc2cccc3ccccc23)o1	1
COc1ccc(NS(=O)(=O)c2ccc(C3CNC(=O)C3)cc2)cc1 (stereo not given)	1.1
COc1cc2[nH]c(=O)n(CCCC(=O)NCc3cccc(Cl)c3)c(=O)c2cc1OC	1.1
CCCOc1ccc(C(=O)N(Cc2ccc(OC)cc2)C2CCS(=O)(=O)C2)cc1 (stereo not given)	0.87
COCc1cc(=O)[nH]c(Nc2nc3ccccc3o2)n1	0.12*
COc1ccc(-n2c(-c3ccc(C)cc3)cc3c2CC(C)(C)CC3=O)c(OC)c1	0.27*
COc1ccccc1CNC(=O)c1ccc2c(c1)ncn2-c1cc(C)ccc1OC	1.1
CCOC(=O)c1[nH]cnc1C(=O)Nc1ccccc1	1
SMILES	CBX7 inh
CCN(CCCNC(=O)CC(C(=O)N1CCc2ccccc21)n1ccnc1)c1cccc(C)c1 (stereo not given)	0.23*
CC1CC(C)CN(CCCNC(=O)CN2C(=O)CSc3ncccc32)C1 (stereo not given)	1.1
COc1ccc(CNC(=O)C2CCN(Cc3nc(-c4ccc(OC)cc4)oc3C)CC2)cc1	1.1
Cc1cc(N2CCCCC2)nc2ccc(NC(=O)CCC(=O)N3CCCC(C)C3)cc12 (stereo not given)	0.48*
CCCCOc1ccc(-c2nc3ncccn3c2NC2CCCC2)cc1	0.91
Cc1nnc(NC(=O)c2ccc(S(=O)(=O)N3CCC(C)CC3)cc2)o1	0.028*
Cc1ccc(-c2nnc(Nc3ccc(Cl)cc3)c3ccccc23)cc1S(=O)(=O)NCCO	0.82
O=C(Nc1nc(-c2ccncc2)cs1)c1ccc(S(=O)(=O)N2CCOCC2)cc1	0.97
CCOc1cc(-c2nc3sc4c(c3c(=O)[nH]2)CCCC4)ccc1OCCOc1cc(C)ccc1C(C)C	1.1
COc1ccc(CNC(=O)CCc2cn(C)c3ccccc23)c(OC)c1	1
O=C(Nc1ccccc1Cl)c1cnc2sccn2c1=O	0.85
CCOc1ccc(-c2cc(C(=O)NC3CCCCC3C)c3ccccc3n2)cc1 (stereo not given)	1.1
CCOc1ccc(CCNC(=O)CCN2N=C(c3ccccc3)CCC2=O)cc1OCC	0.96
CN1CCN(CCCSc2nnc3c(n2)[nH]c2ccccc23)CC1	1.1
CCOc1ccc2nc(N3CCCC(C(=O)NCCCN4CCOCC4)C3)sc2c1 (stereo not given)	0.99
CN1CCN(c2oc(COc3ccc(F)cc3)nc2C#N)CC1	1
COc1ccc(Nc2c(-c3ccccn3)nc3cc(C)ccn23)cc1	0*
Cc1ccc(NC(=O)Nc2ccc(Cl)cc2)nc1	0.64
O=C(Cn1nc(Cc2cccnc2)c2ccccc2c1=O)Nc1cccnc1	0.96
COc1ccc(C(=O)Nc2cccc(C(=O)Nc3nccs3)c2)cc1	1
N#Cc1ccc(Cn2c(=O)n(Cc3ccccc3)c(=O)c3cccnc32)cc1	0.99
O=C1CCCc2c1[nH]c1ccc(C3CCCCC3)cc21	0.88
COc1ccc(-c2csc(NC(=O)c3ccc(S(=O)(=O)N4CCCC4)cc3)n2)c(OC)c1	0.78
CCC(C)NC(=O)c1c[nH]c2ccc(S(=O)(=O)N(C)c3cccc(C)c3)cc2c1=O (stereo not given)	0.72
Cc1[nH]c2ccc(OCc3ccccc3)cc2c1CCNC(=O)COc1ccc(F)cc1F	0.53
SMILES	CBX7 inh
COc1ccc(-c2csc(Nc3ccc4c(c3)OCO4)n2)cc1Br	0.33*!
CCCCCCOc1ccc(C(=O)Nc2ccccn2)cc1	1.1
Cc1ccn2c(Nc3ccc(C(C)C)cc3)c(-c3ccsc3)nc2c1	1
Cc1ccc(CN2CCN(CC(=O)NC3CCCCCCC3)C2=O)cc1	0.93
COc1ccc(NC(=O)CC2NC3CCCCC3NC2=O)cc1 (stereo not given)	0.98
O=C(Nc1cccnc1)c1cc(C2CC2)on1	0.73
O=C(c1ccc2c(c1)N(Cc1ccccc1)CCS2)N1CCCCCC1	0.46*
COc1ccc(-c2cc3nc(C)c(CCC(=O)Nc4ccc(F)c(Cl)c4)c(C)n3n2)c(OC)c1	1
Cc1cc(C)n(Cc2ccc(F)cc2)c(=O)c1C#N	1.1
CCc1ccc(NC(=O)N(Cc2ccc3c(c2)CCCN3CC)C2CCCC2)cc1	0.34*
COc1ccccc1N1CCN(Cc2nc(-c3ccccc3)no2)CC1	1
COCCCNC(=O)CCCCCn1c(=O)[nH]c2cc(OC)c(OC)cc2c1=O	1
COc1ccccc1C(NC(=O)C(C)C)c1cc(Cl)c2cccnc2c1O (stereo not given)	0.71
O=C(Nc1ccc2oc(-c3ccc(Cl)cc3)nc2c1)c1ccc2c(c1)OCCO2	1
COc1ccc2nc(C)cc(Nc3ccc(Oc4ccc(Cl)c5ccccc45)c(Cl)c3)c2c1	0.78
Cc1ccn2c(NC(=O)c3ccc(F)cc3)c(-c3ccccc3)nc2c1	1.2
O=C(CCN1C(=O)COc2ccccc21)NCc1ccccc1Cl	1.1
Cc1ncc(CO)c2cc(C(=O)Nc3cc(F)ccc3F)c(=O)oc12	0.99
Cc1ccc(-c2noc(CNc3cccc(Cl)c3)n2)cc1	1.1
OC1CCCCc2c1[nH]c1ccc(C3CCCCC3)cc21 (stereo not given)	0.72
Cc1nc2c(c(C)nn2-c2ccccc2)c(C)c1CCC(=O)N1CCN(c2cccc(Cl)c2)CC1	1
O=C(Nc1ccc2oc(-c3ccccc3Cl)nc2c1)c1cncc(Br)c1	1
Cc1ccc2c(c1)N(C(C)C(=O)NCc1ccccn1)C(=O)CO2 (stereo not given)	0.25*
COc1ccccc1C(=O)N1CC(=O)Nc2ccc(F)cc2C1c1ccccc1 (stereo not given)	1.1
COc1ccc2nc(N3CCCC(C(=O)NCc4ccccc4OC)C3)sc2c1 (stereo not given)	0.94
CCOC(=O)c1oc2ccccc2c1NC(=O)c1ccc(S(=O)(=O)N(C)C2CCCCC2)cc1	1.1
Cc1ccc(NC(=O)CCc2nnc3ccc(N4CCC(Cc5ccccc5)CC4)nn23)cc1C	0.84
COc1ccc(-c2csc(NC(=O)c3ccc(Oc4ccccc4)cc3)n2)c(OC)c1	0.83
COc1ccc(-n2cnc3cc(NCc4nc5ccccc5n4C)ccc32)cc1	0.41*
